Assay [1] concerns the target Rap guanine nucleotide exchange factor 3 (Homo sapiens) (UniProt O95398). Put plainly: Confirmatory qHTS for antagonist of cAMP-regulated guanine nucleotide exchange factor 3 (EPAC1) (AID 1645880). Also: nearly all actives have a fitted effect of over 55% in size. Also: potency is read from the fitted curve at half-maximal effect. The method in brief:
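Released BODIPY-GDP fluoresces less than Rap1-bound BODIPY-GDP; the signal is followed at 480/540 nm at 5-min intervals over 30 min, after 5 min at room temperature. Reactions contain 100 nM EPAC1, 250 nM RAP1B-BODIPY-GDP and 50 uM GDP; results are normalized to ATA and DMSO.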
(In general: In qHTS, concentration-response curves come from the screen itself.)

The target is the same in assay [2]. The experiment in a line: Confirmatory qHTS for agonist of cAMP-regulated guanine nucleotide exchange factor 3 (EPAC1) (AID 1645881). Also: nearly all actives have a fitted effect of over 75% in size. Also: potency is read from the fitted curve at half-maximal effect.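 As to activation: EPAC1 catalysed release of BODIPY-GDP from Rap1B seen as fluorescence loss; 100% = effect of cAMP agonist control.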
Assay [3] deals with Rap guanine nucleotide exchange factor 4 (Homo sapiens) (UniProt Q8WZA2). Put plainly: Confirmatory qHTS for agonist of cAMP-regulated guanine nucleotide exchange factor 4 (EPAC2) (AID 1645884).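 Also: nucleotide exchange releases bodipy-GDP from Rap1 and this lowers its fluorescence; nearly all actives have a fitted effect of over 65% in size.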 Also: potency is read from the fitted curve at half-maximal effect. As to activation: % is scaled to controls: 0 for no effect and ±100 for the full control effect.
Assay [4] has the same target. Put plainly: Confirmatory qHTS for antagonist of cAMP-regulated guanine nucleotide exchange factor 4 (EPAC2) (AID 1645885). Also: nearly all actives have a fitted effect of over 25% in size. Also: potency is read from the fitted curve at half-maximal effect. As to activity change, negative = inhibition: % is scaled to controls: 0 for no effect and ±100 for the full control effect.
Assay [5] concerns the target Rap guanine nucleotide exchange factor 3 (Homo sapiens) (UniProt O95398). The experiment in a line: Counterscreen qHTS for antagonist of cAMP-regulated guanine nucleotide exchange factor 3 (EPAC1) (AID 1645888). Also: % of control where 0% means no effect. Summed up: (§1)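 Measured: fluorescence of BODIPY-GDP bound to Rap1B, which falls as exchange proceeds. Conditions include 50 uM competing GDP, 5 and 30 min reads, and a later cAMP challenge for antagonist detection.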

Assay [6] shares this target. Put plainly: Counterscreen qHTS for agonist of cAMP-regulated guanine nucleotide exchange factor 3 (EPAC1) (AID 1645889). Also: nearly all actives have a fitted effect of over 40% in size. Also: potency is read from the fitted curve at half-maximal effect. As to activation: % of control where 0% means no effect. The method in brief: as §1

Results filed as inconclusive are left out. A number with no mark means an inactive call. Active and inactive are the calls of the source. Calls follow the shape of the dose curve; as a rule, active = well fitted curve in the direction sought with a large enough effect; inconclusive = small, poorly fitted or top-dose-only effect, or another doubt; inactive = no such curve, though single readings can be large; an effect the other way counts as inactive or inconclusive.

Rap guanine nucleotide exchange factor 4 (Homo sapiens), sequence (Q8WZA2 whole entry, looked up): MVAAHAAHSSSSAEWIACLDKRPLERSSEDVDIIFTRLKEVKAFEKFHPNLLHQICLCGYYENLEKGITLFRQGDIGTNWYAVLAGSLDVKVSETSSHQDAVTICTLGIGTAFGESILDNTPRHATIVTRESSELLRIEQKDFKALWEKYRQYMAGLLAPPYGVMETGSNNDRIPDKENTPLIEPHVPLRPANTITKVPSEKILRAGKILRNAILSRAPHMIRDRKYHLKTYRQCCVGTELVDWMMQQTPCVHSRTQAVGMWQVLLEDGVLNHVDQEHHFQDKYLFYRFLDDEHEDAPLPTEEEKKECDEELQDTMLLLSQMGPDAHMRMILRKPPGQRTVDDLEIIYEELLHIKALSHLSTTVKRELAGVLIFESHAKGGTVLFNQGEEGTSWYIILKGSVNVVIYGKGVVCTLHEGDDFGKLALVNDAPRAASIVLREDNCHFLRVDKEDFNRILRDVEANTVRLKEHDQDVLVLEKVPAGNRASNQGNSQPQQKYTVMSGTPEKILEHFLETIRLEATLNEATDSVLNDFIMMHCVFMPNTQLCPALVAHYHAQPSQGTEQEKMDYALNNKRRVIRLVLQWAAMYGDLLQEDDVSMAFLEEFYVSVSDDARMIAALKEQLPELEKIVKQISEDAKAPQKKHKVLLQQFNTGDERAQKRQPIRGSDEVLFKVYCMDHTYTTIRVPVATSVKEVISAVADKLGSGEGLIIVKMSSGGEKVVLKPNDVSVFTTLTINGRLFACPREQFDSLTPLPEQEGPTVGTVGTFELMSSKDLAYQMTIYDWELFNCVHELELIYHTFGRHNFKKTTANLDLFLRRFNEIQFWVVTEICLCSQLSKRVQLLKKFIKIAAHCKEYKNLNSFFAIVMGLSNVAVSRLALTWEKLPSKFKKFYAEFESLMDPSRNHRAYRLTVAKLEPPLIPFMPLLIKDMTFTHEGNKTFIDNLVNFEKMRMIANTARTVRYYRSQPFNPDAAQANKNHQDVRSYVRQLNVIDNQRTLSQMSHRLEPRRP
Rap guanine nucleotide exchange factor 3 (Homo sapiens), sequence (O95398 whole entry, looked up): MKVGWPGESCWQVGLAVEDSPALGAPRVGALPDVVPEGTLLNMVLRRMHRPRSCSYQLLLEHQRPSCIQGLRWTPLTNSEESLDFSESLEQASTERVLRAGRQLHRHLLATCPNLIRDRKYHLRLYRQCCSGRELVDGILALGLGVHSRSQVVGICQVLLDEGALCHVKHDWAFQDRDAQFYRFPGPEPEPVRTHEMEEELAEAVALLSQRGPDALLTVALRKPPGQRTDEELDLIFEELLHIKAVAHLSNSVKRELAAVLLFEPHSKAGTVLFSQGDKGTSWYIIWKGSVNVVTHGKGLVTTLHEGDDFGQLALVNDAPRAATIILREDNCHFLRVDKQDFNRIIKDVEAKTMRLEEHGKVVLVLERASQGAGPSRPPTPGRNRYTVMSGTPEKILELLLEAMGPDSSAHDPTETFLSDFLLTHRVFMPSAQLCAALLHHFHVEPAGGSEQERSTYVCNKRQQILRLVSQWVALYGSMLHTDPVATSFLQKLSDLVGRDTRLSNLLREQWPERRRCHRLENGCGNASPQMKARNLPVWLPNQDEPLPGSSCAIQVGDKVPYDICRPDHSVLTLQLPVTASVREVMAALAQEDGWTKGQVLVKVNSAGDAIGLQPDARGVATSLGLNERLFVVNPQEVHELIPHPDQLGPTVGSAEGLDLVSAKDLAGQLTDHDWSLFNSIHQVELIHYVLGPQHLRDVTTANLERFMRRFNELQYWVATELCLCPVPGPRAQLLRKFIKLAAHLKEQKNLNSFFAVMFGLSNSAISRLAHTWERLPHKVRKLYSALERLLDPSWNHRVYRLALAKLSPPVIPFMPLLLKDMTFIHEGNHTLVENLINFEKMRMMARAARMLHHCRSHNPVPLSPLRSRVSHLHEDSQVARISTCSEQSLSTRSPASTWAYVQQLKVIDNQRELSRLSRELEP

As for `Cc1ccc(CNC(=O)C(=O)NCCC2CCCCN2S(=O)(=O)c2cccs2)cc1` (stereo unspecified), the Potency entry in assay [1], in assay [2] and in assay [4] was “inactive” in each case. Moreover, the activation in assay [3] is -1.43% [at 17.1 µM, percent relative to cAMP agonist control]; in assay [6], 20.6% [at 30.8 µM]. Moreover, in assay [5], the activity change, negative = inhibition was -26.3% [at 30.8 µM].
Consider `C=CCOc1ccc(C(c2c(C(=O)O)[nH]c3ccccc23)c2c(C(=O)O)[nH]c3ccccc23)cc1`, for which the Potency in assay [1] was 33.8 µM (active). Further, the Potency result in assay [2], in assay [3], in assay [4], in assay [5] and in assay [6] was “inactive” each time.
Turning to `C[n+]1cc(C(=O)N2CCCCC2)ccc1/C=C/c1c[nH]c2ccccc12`, the Potency entry in assay [1] and in assay [4] was “inactive” throughout. Further, the Potency in assay [2] was 89.1 µM (active). Also, the activation in assay [3] was 10.6% [at 17.1 µM, percent relative to cAMP agonist control]; in assay [6] it was 14.5% [at 30.8 µM]. In assay [5], the activity change, negative = inhibition is -7.76% [at 30.8 µM].
With `COc1ccc(C2=CC(=O)C[C@H](COCc3ccccc3)N(C(=O)OC(C)(C)C)O2)cc1`, the Potency entry in assay [1], in assay [2], in assay [3], in assay [4], in assay [5] and in assay [6] was “inactive” throughout.
For the compound `Cc1ccc(-n2nc3ccc(NC(=O)/C=C/c4ccco4)cc3n2)cc1`, the Potency in assay [1] was 39.8 µM (active). Moreover, the Potency result in assay [2] and in assay [4] was “inactive” in each case. For the same compound, the activation is 5.31% [at 17.1 µM, percent relative to cAMP agonist control] in assay [3] and 13.9% [at 30.8 µM] in assay [6]. The activity change, negative = inhibition in assay [5] is 8.52% [at 30.8 µM].
On to `O=C(O)CN1C(=O)/C(=C\c2cccc(OCc3ccc(Cl)cc3Cl)c2)SC1=S`, for which the Potency in assay [1] was 44.7 µM (active); in assay [4], 0.301 µM (active). Moreover, the Potency result in assay [2] is “inactive”. For the same compound, the activation was 19.7% [at 17.1 µM, percent relative to cAMP agonist control] in assay [3] and 8.88% [at 30.8 µM] in assay [6]. For the same compound, the activity change, negative = inhibition in assay [5] was -5.98% [at 30.8 µM].
For the compound `Cc1ccc(C2(C)NC(=O)N(CC(=O)Nc3ccccc3N3CCCCC3)C2=O)cc1` (stereo unspecified), the Potency entry in assay [1], in assay [2], in assay [3], in assay [4], in assay [5] and in assay [6] was “inactive” throughout.
Turning to `Cc1cn([C@H]2C[C@H](O)[C@@H](CCC(=O)NCc3ccc4c(c3)OCO4)O2)c(=O)[nH]c1=O`, the Potency result in assay [1], in assay [2], in assay [3], in assay [4], in assay [5] and in assay [6] was “inactive” each time.
Consider `COn1c(-c2ccc(Cl)cc2Cl)nc2ncccc21`, for which the Potency entry in assay [1], in assay [2], in assay [3], in assay [5] and in assay [6] was “inactive” throughout. For the same compound, the Potency in assay [4] was 84.9 µM (active).
Take `COc1ccccc1N1CCN(c2ncnc3onc(-c4ccc(F)cc4)c23)CC1`: the Potency entry in assay [1], in assay [2], in assay [3], in assay [4], in assay [5] and in assay [6] was “inactive” each time.
With `CCOC(=O)CN1C(=O)c2ccccc2Sc2ncccc21`, the Potency entry in assay [1], in assay [2], in assay [4], in assay [5] and in assay [6] was “inactive” in each case. Besides, in assay [3], the activation is 0% [at 17.1 µM, percent relative to cAMP agonist control].
For `CO/N=C(/COc1ccc(F)cc1)c1ccc(OC)cc1`, the Potency entry in assay [1], in assay [2] and in assay [4] was “inactive” each time. For the same compound, the activation was -0.137% [at 17.1 µM, percent relative to cAMP agonist control] in assay [3] and 2.57% [at 30.8 µM] in assay [6]. Moreover, in assay [5], the activity change, negative = inhibition was -12% [at 30.8 µM].
For the compound `Cc1cc(/C=N/NC(N)=S)c(O)c(/C=N/NC(N)=S)c1`, the Potency entry in assay [1], in assay [4] and in assay [5] was “inactive” throughout. The results for the Potency in assay [2], in assay [3] and in assay [6] were 44.7 µM (active), 50.1 µM (active) and 6.31 µM (active), respectively.
Take `C/C(=C\C(=O)c1ccccc1)Nc1ccc(O)cc1`: the Potency result in assay [1], in assay [2] and in assay [4] was “inactive” throughout. In addition, the activation in assay [3] is 3.61% [at 17.1 µM, percent relative to cAMP agonist control]; in assay [6], 29.9% [at 30.8 µM]. Besides, the activity change, negative = inhibition in assay [5] was -14.8% [at 30.8 µM].
For `COc1cc2c(cc1OC)-c1cc(NC3CCCCC3)nc(=O)n1CC2`, the Potency entry in assay [1], in assay [2] and in assay [4] was “inactive” in each case. Besides, the activation in assay [3] was -2.19% [at 17.1 µM, percent relative to cAMP agonist control]; in assay [6], 2.97% [at 30.8 µM]. Besides, in assay [5], the activity change, negative = inhibition is 14.4% [at 30.8 µM].
In the case of `Cc1[nH]c2ccccc2c1C(=O)C(C)OC(=O)c1ccc(Cl)nc1` (stereo unspecified), the Potency result in assay [1], in assay [2] and in assay [4] was “inactive” throughout. Moreover, the activation is 9.38% [at 17.1 µM, percent relative to cAMP agonist control] in assay [3] and 19.4% [at 30.8 µM] in assay [6]. The activity change, negative = inhibition in assay [5] was -3.94% [at 30.8 µM].
For `CCCc1cc2c(cc1N(C)S(=O)(=O)c1ccccc1)OCO2`, the Potency result in assay [1], in assay [2], in assay [3], in assay [4], in assay [5] and in assay [6] was “inactive” each time.
On to `COC(=O)c1sc(-c2ccc(C(C)(C)C)cc2)cc1NC(=O)c1ccccc1C(=O)O`, for which the Potency in assay [1] was 50.1 µM (active). Besides, the Potency entry in assay [2] and in assay [4] was “inactive” in each case. Moreover, the activation in assay [3] is 5.26% [at 17.1 µM, percent relative to cAMP agonist control]; in assay [6], 9.25% [at 30.8 µM]. The activity change, negative = inhibition in assay [5] was -19.7% [at 30.8 µM].
As to `O=[N+]([O-])c1cc(-c2ccccc2)cc([N+](=O)[O-])c1O`, the Potency was 75.7 µM (active) in assay [1] and 42.6 µM (active) in assay [4]. For the same compound, the Potency result in assay [2], in assay [3], in assay [5] and in assay [6] was “inactive” each time.
As for `C/C(=N\NC(=O)c1cc(-c2cccc([N+](=O)[O-])c2)n[nH]1)c1ccccc1O`, the Potency in assay [1] is 26.9 µM (active). Moreover, the Potency result in assay [2], in assay [3], in assay [4], in assay [5] and in assay [6] was “inactive” each time.
Consider `CC(Sc1ccccc1)C(=O)NNC(=O)c1csc(N2CCOCC2)n1` (stereo unspecified), for which the Potency entry in assay [1], in assay [2] and in assay [4] was “inactive” each time. The activation in assay [3] was 4.98% [at 17.1 µM, percent relative to cAMP agonist control]; in assay [6], 28.3% [at 30.8 µM]. The activity change, negative = inhibition in assay [5] is 1.84% [at 30.8 µM].

Values taken from PubChem BioAssay (NCATS).
